Several values for one entry are separate records, joined by “and”; a condition that tells them apart may be missing. Equal entries are not always repeated. In all, about 5,500 compounds went through this assay and about 2,000 (36%) were called active. About 18% were inconclusive and are not listed. Cut-off read from the data, not from the text of the source: active = normalized growth mostly below about 0.91 (no sharp cut-off); inconclusive = no clear call, values can overlap the other calls; inactive = mostly above about 0.92. The list shows a part of the results.
Experiment: chemical genetic growth profiling, strain panel (AID 1159580);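 note: tested at 20 µM; growth read once vehicle control cultures reached saturation at 30 °C; 1 = growth at the plate median or of vehicle wells; lower values mean less growth of the strain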
Conditions: S. cerevisiae deletion strains, growth OD

Measured: normalized growth

O=C1C=CC2=C3c4cc(O)c(O)cc4C[C@@]3(O)COC2=C1
inactive: locus YAL021C, strain ccr4, stronger effect = lower value 0.965 | locus YAL026C, strain drs2, stronger effect = lower value 0.973 | locus YAL030W, strain snc1, stronger effect = lower value 0.979 | locus YBL061C, strain skt5, stronger effect = lower value 0.992 | locus YBR009C, strain hhf1, stronger effect = lower value 0.984 | locus YBR021W, strain FUR4, stronger effect = lower value 1.01 | locus YBR023C, strain chs3, stronger effect = lower value 0.99 | locus YBR171W, strain sec66, stronger effect = lower value 0.988 | locus YBR229C, strain ROT2, stronger effect = lower value 0.998 | locus YBR231C, strain swc5, stronger effect = lower value 0.978 | locus YBR279W, strain paf1, stronger effect = lower value 0.985 | locus YCL011C, strain gbp2, stronger effect = lower value 0.975 | locus YCL016C, strain dcc1, stronger effect = lower value 0.95 | locus YCL029C, strain bik1, stronger effect = lower value 1 | locus YCL061C, strain MRC1, stronger effect = lower value 0.98 | locus YCL069W, strain vba3, stronger effect = lower value 0.981 | locus YCR088W, strain abp1, stronger effect = lower value 0.99 | locus YDL005C, strain med2, stronger effect = lower value 0.966 | locus YDL035C, strain GPR1, stronger effect = lower value 1.03 | locus YDL040C, strain nat1, stronger effect = lower value 0.97 | locus YDL074C, strain BRE1, stronger effect = lower value 1 | locus YDL101C, strain DUN1, stronger effect = lower value 0.981 | locus YDL134C, strain PPH21, stronger effect = lower value 0.998 | locus YDL185W, strain tfp1, stronger effect = lower value 0.985 | locus YDL192W, strain arf1, stronger effect = lower value 1.01 | locus YDR001C, strain nth1, stronger effect = lower value 0.978 | locus YDR069C, strain doa4, stronger effect = lower value 0.94 | locus YDR101C, strain arx1, stronger effect = lower value 1.05 | locus YDR137W, strain rgp1, stronger effect = lower value 1.01 | locus YDR150W, strain NUM1, stronger effect = lower value 1 | locus YDR159W, strain sac3, stronger effect = lower value 0.986 | locus YDR162C, strain NBP2, stronger effect = lower value 1.03 | locus YDR195W, strain ref2 0.939 | locus YDR297W, strain sur2, stronger effect = lower value 0.981 | locus YDR318W, strain mcm21, stronger effect = lower value 0.998 | locus YDR334W, strain swr1, stronger effect = lower value 0.967 | locus YDR335W, strain msn5, stronger effect = lower value 0.969 | locus YDR388W, stronger effect = lower value 1 | locus YDR392W, strain spt3, stronger effect = lower value 0.95 | locus YDR502C, strain sam2, stronger effect = lower value 0.999 | locus YEL003W, strain gim4, stronger effect = lower value 0.989 | locus YEL037C, strain rad23, stronger effect = lower value 0.981 | locus YEL061C, strain CIN8 (second series), stronger effect = lower value 0.975 | locus YER015W, strain faa2, stronger effect = lower value 0.982 | locus YER016W, strain bim1, stronger effect = lower value 0.976 | locus YER110C, stronger effect = lower value 0.986 | locus YER111C, strain swi4, stronger effect = lower value 0.98 | locus YER155C, strain BEM2 (second series), stronger effect = lower value 0.972 | locus YER155C, strain BEM2, stronger effect = lower value 1.02 | locus YER167W, strain BCK2, stronger effect = lower value 1.01 | locus YFR010W, strain ubp6, stronger effect = lower value 0.963 | locus YGL078C, strain dbp3, stronger effect = lower value 0.967 | locus YGL086W, strain mad1, stronger effect = lower value 1.01 | locus YGL167C, strain pmr1, stronger effect = lower value 0.964 | locus YGL173C, strain kem1, stronger effect = lower value 0.977 | locus YGL227W, strain vid30, stronger effect = lower value 0.989 | locus YGL240W, strain doc1, stronger effect = lower value 0.985 | locus YGL248W, strain PDE1, stronger effect = lower value 0.981 | locus YGL253W, strain hxk2, stronger effect = lower value 0.978 | locus YGR135W, strain pre9, stronger effect = lower value 0.954 | locus YGR252W, strain gcn5, stronger effect = lower value 0.939 | locus YHR013C, strain ard1, stronger effect = lower value 0.954 | locus YHR027C, strain rpn1, stronger effect = lower value 0.972 | locus YHR030C, strain SLT2, stronger effect = lower value 1.03 | locus YHR079C, strain IRE1 (second series), stronger effect = lower value 1 | locus YHR079C, strain IRE1, stronger effect = lower value 1.02 | locus YHR094C, strain hxt1, stronger effect = lower value 0.994 | locus YHR129C, strain ARP1, stronger effect = lower value 0.997 | locus YHR142W, strain chs7, stronger effect = lower value 0.963 | locus YHR200W, strain rpn10, stronger effect = lower value 0.991 | locus YIL066C, strain RNR3, stronger effect = lower value 1.01 | locus YIL073C, strain SPO22, stronger effect = lower value 0.996 | locus YIL125W, strain kgd1, stronger effect = lower value 0.994 | locus YIR030C, strain dcg1, stronger effect = lower value 0.999 | locus YJL092W, strain hpr5, stronger effect = lower value 0.991 | locus YJL095W, strain BCK1 (second series), stronger effect = lower value 0.975 | locus YJL095W, strain BCK1, stronger effect = lower value 0.979 and 1.04 | locus YJL115W, strain asf1, stronger effect = lower value 0.975 | locus YJL129C, strain trk1, stronger effect = lower value 1 | locus YJL134W, strain LCB3, stronger effect = lower value 1.01 | locus YJL154C, strain vps35, stronger effect = lower value 0.981 | locus YJL164C, strain tpk1, stronger effect = lower value 0.962 | locus YJL166W, strain qcr8, stronger effect = lower value 0.979 | locus YJL168C, strain set2, stronger effect = lower value 0.996 | locus YJL187C, strain SWE1 (second series), stronger effect = lower value 0.96 | locus YJL187C, strain SWE1, stronger effect = lower value 0.988 | locus YJR043C, strain POL32, stronger effect = lower value 1.03

— PubChem BioAssay AID1159580 (chemical genetic matrix, 2015)
